The source of these data is PubChem BioAssay AID1063 (University of Pittsburgh Molecular Library Screening Center, 2008).

Out of some 200,000 compounds screened, about 18,000 (9%) were called active. Shown is part of a subset that was picked to be rich in actives. Unmarked numbers belong to inactive results. No stated cut-off is given here; in the data, active means inhibition above about 50%; inactive means the rest.

A short description of this test: antileishmanial activity against promastigotes – primary screen (AID 1063).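 Further: promastigotes grown with compound for 44 hours at 28 °C.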 The note with it: Leishmania major promastigotes, resazurin fluorescence viability; at 10 µM; hits give high values. (In general: The colour change of resazurin is a common sign of viable cells or microbes.)
For orientation: inhibition means the drop in the measured response relative to a control, in per cent. Regarding `CCN(CC)CCNC(=O)c1sc2ncn(CC(=O)Nc3ccc(C)c(Cl)c3)c(=O)c2c1C`, the inhibition is 87.1% (active).
To `CCCc1[nH]nc2c1C(c1c(C)nn(-c3ccccc3)c1Cl)C(C#N)=C(N)O2` (stereo unspecified) belongs 8.77%.
On to `CC(NC(=O)C(=O)N/N=C/c1ccc(Cl)cc1)c1ccccc1` (stereo unspecified), for which the inhibition was 5.89%.
As for `COc1ccc(C)cc1-n1nnnc1SCc1nc2ccccc2c(=O)[nH]1`, the figure is 2.27%; as for `N#C/C=C\Oc1ccc(Cl)cc1N`, 67.9% (active).
As for `CC1(C)Cc2c(C#N)c(SCc3nc4ccccc4[nH]3)nc(N3CCOCC3)c2CO1`, the figure is 34.1%.
For `O=C(Nc1ccccc1F)c1ccc(Cn2cc(Br)cn2)cc1`, the inhibition was -6.11%.
As for `Cc1ccccc1CSc1nnc(-c2ccccc2)c(=O)[nH]1`, the figure is -8.07%; as for `CSc1nc2ccc(S(=O)(=O)N3CCc4ccccc43)cc2s1`, 0.05%.
As for `S=C(NCc1cccs1)Nc1ccc(Cl)cc1`, the figure is 10.1%; as for `COc1ccc(N(Cc2cc3cc(OC)ccc3[nH]c2=O)S(C)(=O)=O)cc1`, 2.96%; as for `COc1cc(/C=C(\C#N)C(=O)Nc2ccc3ccccc3c2)c([N+](=O)[O-])cc1OC`, -8.56%.
To `Cc1ccc(O)c(CCc2ccccc2)n1` belongs 87.9% (active).
`Cc1cccc(NC(=S)Nc2ccc3cn[nH]c3c2)c1`: the inhibition was 5.93%.
To `CC(=O)NCCn1c(SCC(=O)Nc2ccc(C)cc2)nc2ccccc2c1=O` belongs 0.63%; to `CC1CCCN(Cc2nc3c(c(=O)n(C)c(=O)n3C)n2CC(=O)c2ccccc2)C1` (stereo unspecified), 22.4%.
To `COc1cc(/C=C2\SC(=S)N(Nc3ncc(C(F)(F)F)cc3Cl)C2=O)cc(OC)c1OC` belongs -11.1%.
As for `Clc1ccc(C2=CSC3=Nc4cccc5cccc(c45)N23)cc1`, the figure is 99.4% (active); as for `CCS(=O)(=O)C1=NSC2=NC(=O)/C(=C\c3cc(C)n(-c4cccc(OC)c4)c3C)C(=N)N21`, -2.58%; as for `O=C(NC1CC1)c1ccc(-c2ccccc2)cc1`, 6.37%.
Turning to `COc1ccc2c(c1)cc1n2CCN=C1NN`, the inhibition is 84.1% (active).
Turning to `Cc1cc(OCCCC(=O)NCCN2C(=O)S/C(=C\c3cccnc3)C2=O)ccc1Cl`, the inhibition was 42.1%.
As for `CCNC(=O)CC1C(=O)N(c2ccc(F)cc2)C(=O)N1Cc1cccs1` (stereo unspecified), the figure is -6.2%; as for `Cc1cccc(C(=O)N2CCc3c([nH]c4ccccc34)C2CC(C)C)n1` (stereo unspecified), 31.8%.
To `COc1ccc2c(CN3CCN(S(=O)(=O)c4cccs4)CC3)cc(=O)oc2c1` belongs 2.99%; to `CC(C)C(c1nnnn1C1CCCC1)N1CCN(c2ccccc2F)CC1` (stereo unspecified), 33%.
As for `CCn1cc(CN2CCCC(CNS(=O)(=O)Cc3ccccc3)C2)cn1` (stereo unspecified), the figure is 50.3% (active); as for `Cc1nn(-c2ccc([N+](=O)[O-])cc2)c(N)c1-c1ccccc1`, -4.1%; as for `COc1ccccc1N1CCN(C(=O)c2cc(-c3ccc(Br)cc3)on2)CC1`, -7.17%.
On to `CNC(=S)N1CCC(NC(=O)C(Cc2ccc(F)cc2)NC(C)=O)CC1` (stereo unspecified), for which the inhibition is -5.13%.
As for `O=c1c2cc3c(=O)n(CC4CCCO4)c(=O)c3cc2c(=O)n1CC1CCCO1` (stereo unspecified), the figure is -5.65%; as for `CC(=O)Nc1ccc(S(=O)(=O)Nc2nc(-c3ccc(C(C)(C)C)cc3)cs2)cc1`, 6.97%.
Turning to `CC(CC(=O)Nc1ccccc1)n1ccnc1` (stereo unspecified), the inhibition was -7.2%.
As for `O=C(CCC(=O)N1CCN(S(=O)(=O)c2ccccc2)CC1)NC1CCCc2ccccc21` (stereo unspecified), the figure is 1.14%.
As for `Cc1noc(C)c1S(=O)(=O)N(CC(=O)Nc1ccc2c(c1)OCCO2)c1ccc(C(C)C)cc1`, the figure is 55.8% (active); as for `S=C(Nc1ccc2c(c1)OCO2)N1CCCC1`, -4.06%.
On to `N#CC1=C(N)Oc2c(sc3ccccc23)C1c1ccco1` (stereo unspecified), for which the inhibition is 9.33%.
In the case of `Nc1cccc(-c2cc(-c3ccccc3)nc(-c3cccc(N)c3)n2)c1`, the inhibition was 64% (active).
Turning to `N#Cc1ccc(OCc2nnc(-c3ccc([N+](=O)[O-])cc3)o2)cc1`, the inhibition was -3.9%.
To `COc1ccc(/C=N/n2c(C)cc(C)cc2=O)cc1` belongs -6.47%; to `Cn1cccc1/C=C1\SC(=O)N(CC(=O)Nc2ccc(F)cc2)C1=O`, -0.17%.
To `C=CCNC(=O)CC12CC3CC(C1)CC(CC(=O)NCC=C)(C3)C2` belongs -6.25%; to `CC(c1ccco1)N(C(=O)c1ccc(S(=O)(=O)N2CCCCC2)cc1)c1ccccn1` (stereo unspecified), 89.7% (active).
As for `COc1ccc(S(=O)(=O)N2CCCCCC2)cc1C(=O)OCC(=O)Nc1cc(C)on1`, the figure is 3.73%; as for `CCn1c(COc2ccccc2)nnc1SCC(=O)NCc1ccco1`, -5.1%.
Regarding `CC(C)(C)C1CCC(C(=O)Nc2cccnc2)CC1` (stereo unspecified), the inhibition is -5.65%.
On to `CCOC(=O)C(NC(C)=O)C(=O)Nc1ccc(OC)cc1` (stereo unspecified), for which the inhibition was -2%.
On to `CCCc1[nH]nc2c1C(C1CC=CCC1)C(C#N)=C(N)O2` (stereo unspecified), for which the inhibition is 66.6% (active).
To `C/C(=N\OC(=O)c1ccccc1)c1c(C)nc2cc(C)ccn12` belongs 5.76%; to `COc1ccc(CNC(=O)CCCn2nc(C)c([N+](=O)[O-])c2C)cc1`, -8.33%; to `COC(=O)C1=C(C)N(C)C(=S)NC1c1cc(OC)ccc1OC` (stereo unspecified), 3.3%.
As for `CN1C(=O)C(CC(=O)Nc2ccccc2)S/C1=N/c1nccs1` (stereo unspecified), the figure is -4.38%; as for `O=C(CSc1ccc(C(F)(F)F)cc1[N+](=O)[O-])NCCOc1ccccc1`, -4.83%; as for `CCOC(=O)c1nc(Nc2ccc(C(=O)OC)cc2)c2ccccc2n1`, 16.3%.
Consider `Cc1cccc(/C(N)=N/OC(=O)c2ccccc2Cl)c1`, for which the inhibition is 16.9%.
As for `Cc1onc(C(=O)NCc2ccc(F)cc2)c1[N+](=O)[O-]`, the figure is -5.34%.
To `CC[N+]1(CC)CC2=Cc3ccccc3CC2C1` (stereo unspecified) belongs -4.49%; to `CCOc1ccc2[nH]c(=O)c(C(c3nnnn3CCOC)N3CCOCC3)cc2c1` (stereo unspecified), -4.07%.
In the case of `Cc1cccc(OCC(O)CN2CCN(CCN3C(=O)c4cccc5cccc(c45)C3=O)CC2)c1C` (stereo unspecified), the inhibition is 99.9% (active).
As for `COC(=O)Cn1cc(/C=C/[N+](=O)[O-])c2ccccc21`, the figure is 27.7%.
To `O=C(NCCSCc1ccccc1)c1ccc(Cl)c(S(=O)(=O)N2CCOCC2)c1` belongs 5.02%.
